Measured values reported in PubChem BioAssay AID687001 (Broad Institute, 2013).
Entries with a potency or affinity are not part of this list. Activity calls are given as the source filed them.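 The calls were made as follows: active = signal-lowering compounds whose fitted half-maximal concentration is at or below twice the top tested dose in every run; inconclusive = runs disagree, flat 30 to 70% inhibition, or poor curve fit; inactive = the rest.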

Molecular target: Protein S100-A4 (Homo sapiens) (UniProt P26447)
Assay: S100A4-myosin IIA binding inhibitor potency, dose response, biochemical, fluorescence polarization, cherry-picked hits (AID 687001)
Details: FP, S100A4/TAMRA-myosin IIA peptide binding; series mostly up to 11 µM

Sequence of Protein S100-A4 (Homo sapiens) (P26447 whole entry, looked up): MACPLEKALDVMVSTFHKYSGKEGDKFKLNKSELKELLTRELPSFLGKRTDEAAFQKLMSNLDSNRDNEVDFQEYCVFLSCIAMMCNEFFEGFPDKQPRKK

outcome, inactive:
Cc1cc(C)cc(OCC(=O)OCC(=O)N2CCc3ccccc32)c1
CC(=O)N1[C@H](C(=O)NCCCN(C)C)[C@@H](CO)[C@@H]2Cn3c(ccc(-c4cccc(F)c4)c3=O)[C@@H]21
O=C(NCCS(=O)(=O)NCCc1ccccc1)c1ccccc1
C[C@@H]1CCCCO[C@@H](CN(C)S(=O)(=O)c2cn(C)cn2)[C@@H](C)CN([C@H](C)CO)C(=O)c2cc(NS(=O)(=O)c3ccc(Cl)cc3)ccc2O1
CN(C)S(=O)(=O)c1ccc(Cl)c(C(=O)NNC(=O)Cn2ccc(C(F)(F)F)n2)c1
CC(C)NC(=O)N1[C@@H](CO)[C@@H](c2ccccc2)C12CN(C(=O)Cc1cccnc1)C2
COc1ccc(C2/C=C\CN(S(=O)(=O)c3cccc4cccnc34)CC(=O)N2Cc2ccc(F)cc2)cc1 (centres undefined)
COc1ccccc1NC(=O)N[C@H]1C=C[C@H](CC(=O)N2CCC(Cc3ccccc3)CC2)O[C@@H]1CO
CC(C)CC#Cc1cnc2c(c1)C(=O)N([C@H](C)CO)C[C@@H](C)[C@H](CN(C)S(C)(=O)=O)O2
CC(=O)N1CCCCN2[C@H](CO)[C@H](c3ccc(C#Cc4ccccc4F)cc3)[C@@H]2C1
Cc1ccccc1S(=O)(=O)N(C)C[C@@H]1OCc2cnnn2CCCC(=O)N([C@@H](C)CO)C[C@H]1C
O=Cc1ccc(N2N=C(c3ccccc3)CC2c2ccccc2)cc1 (centres undefined)
O=C(NCCc1ccncc1)Nc1ccc(F)cc1
C[C@@H]1CN([C@@H](C)CO)S(=O)(=O)c2ccc(-c3ccccc3)cc2O[C@H]1CN(C)Cc1cccc(F)c1
Cc1cc2c(cc1S(=O)(=O)N1CCN(c3cccc(C)c3C)CC1)OCCN2C
COc1ccc(-c2ccc3c(c2)[C@@H]2[C@@H](CCN2C(=O)NC2CCCC2)[C@H](CO)N3C)cc1
CCOc1ccc(N(CC(=O)NCCOc2ccccc2OC)S(=O)(=O)c2ccccc2)cc1
CC(C)c1ccc(/C=N/n2c(COc3ccccc3)n[nH]c2=S)cc1
O=C1NC[C@H](c2ccccc2)OC(=O)[C@H](Cc2ccc(F)cc2)C/C=C\C[C@H]1CC(=O)N(CCO)Cc1ccccc1
O=C(CNC(=O)c1ccco1)NNC(=O)c1ccc(Br)cc1
CCCCn1c(SCC(=O)NC2CCS(=O)(=O)C2)nc2ccccc2c1=O (centres undefined)
CC(C)[C@H](NC(=O)c1ccccc1F)C(=O)NCc1ccc(S(N)(=O)=O)cc1
O=S(=O)(Nc1ccc(N2CCCCC2)cc1)c1ccc(F)cc1
COc1ccccc1NC(=O)N[C@H]1CC[C@H](CCNS(=O)(=O)c2ccc(Cl)cc2)O[C@H]1CO
Cc1cccc(-n2nc3c(c2NC(=O)c2cc4ccccc4o2)CS(=O)(=O)C3)c1
CCCC(=O)Nc1ccc2c(c1)OC[C@@H](C)N(Cc1ccc(-c3ccccn3)cc1)C[C@H](C)[C@H](OC)CN(C)C2=O
CO[C@H]1CC[C@H]2CCN(C)C(=O)[C@@H](C)[C@H](OC)CN(C)C(=O)c3cc(C#N)ccc3OC[C@H]1O2
COC(=O)c1c(NC(=O)CCN2CCOCC2)sc2c1CCCC2
C(=Cc1nc2ccccc2o1)c1ccc2c(c1)OCO2
O=C(NCCCc1ccccc1)c1cccc(NC(=O)C2CCC2)c1
CC(C)n1nccc1N(Cc1ccc(C#N)cc1)S(=O)(=O)c1ccccc1
COc1cc(Cl)ccc1OCc1cc(C(=O)N(C)Cc2nnc(C)o2)no1
Cc1noc(C)c1NC(=O)Nc1ccc2c(c1)C(=O)N([C@H](C)CO)C[C@@H](C)[C@@H](CN(C)S(=O)(=O)c1ccc(Cl)cc1)OCCCC[C@H](C)O2
O=S(=O)(CCS(=O)(=O)c1ccccc1)c1ccccc1
Cc1ccnc(NC(=O)C(C)N2C(=O)c3ccccc3S2(=O)=O)c1 (centres undefined)
CCN(CC)c1ccc(S(=O)(=O)N2CCOCC2)cc1NC(=O)COC(=O)/C=C/c1ccccc1
Cc1ccc([N+](=O)[O-])cc1N=Nc1c(C)[nH]n(C(N)=S)c1=O
Cc1ccc(S(=O)(=O)Nc2ccc3c(c2)C(=O)N([C@H](C)CO)C[C@@H](C)[C@@H](CN(C)S(=O)(=O)c2ccc(C)cc2)OCCCC[C@@H](C)O3)cc1
C=CCn1c(C)nnc1SCC(=O)Nc1ccccc1C(=O)NC1CC1
